Here are results for 1 compound from the supplement of paper PMC11732987, “Enantioselective OTUD7B fragment discovery through chemoproteomics screening and high-throughput optimisation” (Communications Chemistry, 2025).

Assay in all cases: log2 ratio of Biotin-Ahx-Ub-VS probe labelling (fragment/DMSO); higher = less target engagement (more negative = stronger competition), active = hit call of the paper (q ≤ 0.05, log2 ratio ≤ -1)
Common to all, as to settings: compound concentration: 200 uM; treatment time: 3 h

In one assay the target is T1, OTUD6B (UniProt Q8N6M0).
T1 sequence (whole entry): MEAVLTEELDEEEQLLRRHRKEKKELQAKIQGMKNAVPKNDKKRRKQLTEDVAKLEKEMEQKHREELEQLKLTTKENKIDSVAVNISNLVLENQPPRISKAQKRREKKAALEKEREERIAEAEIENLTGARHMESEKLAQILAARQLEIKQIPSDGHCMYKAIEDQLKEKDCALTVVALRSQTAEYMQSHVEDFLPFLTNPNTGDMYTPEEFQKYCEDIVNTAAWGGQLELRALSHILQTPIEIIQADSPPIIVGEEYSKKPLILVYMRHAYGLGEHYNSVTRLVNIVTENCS
Summed up: (§1)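 Using Biotin-Ahx-Ub-VS at 0.5 µM final for 1 h, DUBs were labelled in HEK293T lysate (495 µg per sample) that had first been treated in triplicate with fragment at 200 µM or vehicle for 3 h. NeutrAvidin enrichment, LysC and trypsin digestion and diaPASEF LC-MS/MS followed. Spectronaut label-free quantities were global-median-normalised. Values are average log2 fragment/vehicle ratios by unpaired t-test, using proteins with ≥2 unique peptides.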

The target of a further assay is T2, OTUD7B (UniProt Q6GQQ9).
T2 sequence (whole entry): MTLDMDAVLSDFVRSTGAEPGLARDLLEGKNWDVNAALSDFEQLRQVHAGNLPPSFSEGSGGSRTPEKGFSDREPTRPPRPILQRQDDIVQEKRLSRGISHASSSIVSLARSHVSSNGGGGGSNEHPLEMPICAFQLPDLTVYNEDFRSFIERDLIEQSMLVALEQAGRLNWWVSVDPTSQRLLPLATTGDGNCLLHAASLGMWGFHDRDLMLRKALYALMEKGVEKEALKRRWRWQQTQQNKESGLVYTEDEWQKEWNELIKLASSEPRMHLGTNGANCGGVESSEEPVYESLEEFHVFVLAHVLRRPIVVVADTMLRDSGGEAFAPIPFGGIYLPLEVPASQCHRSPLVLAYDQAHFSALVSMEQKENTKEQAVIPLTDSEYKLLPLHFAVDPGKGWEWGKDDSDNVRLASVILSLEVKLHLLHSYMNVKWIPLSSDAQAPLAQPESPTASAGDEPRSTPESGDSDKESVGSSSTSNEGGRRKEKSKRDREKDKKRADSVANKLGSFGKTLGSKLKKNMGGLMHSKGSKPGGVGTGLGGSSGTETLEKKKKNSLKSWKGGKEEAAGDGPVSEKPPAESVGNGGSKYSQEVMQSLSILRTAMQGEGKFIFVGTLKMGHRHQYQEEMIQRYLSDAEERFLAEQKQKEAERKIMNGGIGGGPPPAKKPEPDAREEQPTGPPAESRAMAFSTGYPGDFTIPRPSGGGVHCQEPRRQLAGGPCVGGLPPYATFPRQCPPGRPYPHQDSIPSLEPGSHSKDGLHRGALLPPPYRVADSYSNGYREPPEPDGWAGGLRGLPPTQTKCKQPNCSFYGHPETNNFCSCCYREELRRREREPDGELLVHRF
The procedure, abridged: as §1

Another assay has as its target PRPF8 (UniProt Q6P2Q9). Summed up:
as §1

Another assay concerns the target T3, PSMD7 (UniProt P51665).
T3 sequence (whole entry): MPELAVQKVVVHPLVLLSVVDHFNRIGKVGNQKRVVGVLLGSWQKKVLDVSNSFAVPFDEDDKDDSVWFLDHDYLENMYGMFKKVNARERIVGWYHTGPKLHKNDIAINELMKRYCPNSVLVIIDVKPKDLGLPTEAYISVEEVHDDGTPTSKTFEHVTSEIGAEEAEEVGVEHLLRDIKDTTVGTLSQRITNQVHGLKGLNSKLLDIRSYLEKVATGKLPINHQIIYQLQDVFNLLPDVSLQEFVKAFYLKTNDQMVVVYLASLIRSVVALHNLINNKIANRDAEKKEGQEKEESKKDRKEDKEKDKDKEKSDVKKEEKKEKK
Summed up: as §1

In another assay the target is UCHL1 (UniProt P09936). The procedure, abridged: as §1
UCHL1, sequence (P09936 whole entry, looked up): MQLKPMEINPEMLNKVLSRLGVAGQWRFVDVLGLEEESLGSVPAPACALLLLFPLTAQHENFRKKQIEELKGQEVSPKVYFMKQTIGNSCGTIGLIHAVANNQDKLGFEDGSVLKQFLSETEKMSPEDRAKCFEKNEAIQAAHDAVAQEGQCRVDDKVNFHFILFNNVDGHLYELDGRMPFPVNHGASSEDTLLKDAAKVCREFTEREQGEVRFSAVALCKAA
The target of the next assay is T4, UCHL3 (UniProt P15374).
T4 sequence (whole entry): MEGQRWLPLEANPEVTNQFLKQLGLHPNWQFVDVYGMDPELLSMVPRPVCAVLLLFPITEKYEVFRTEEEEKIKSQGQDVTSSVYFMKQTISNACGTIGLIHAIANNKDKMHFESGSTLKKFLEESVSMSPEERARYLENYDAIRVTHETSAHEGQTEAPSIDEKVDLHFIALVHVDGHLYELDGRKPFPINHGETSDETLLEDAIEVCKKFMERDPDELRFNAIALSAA
Summed up: as §1

The next assay concerns the target T5, UCHL5 (UniProt Q9Y5K5).
T5 sequence (whole entry): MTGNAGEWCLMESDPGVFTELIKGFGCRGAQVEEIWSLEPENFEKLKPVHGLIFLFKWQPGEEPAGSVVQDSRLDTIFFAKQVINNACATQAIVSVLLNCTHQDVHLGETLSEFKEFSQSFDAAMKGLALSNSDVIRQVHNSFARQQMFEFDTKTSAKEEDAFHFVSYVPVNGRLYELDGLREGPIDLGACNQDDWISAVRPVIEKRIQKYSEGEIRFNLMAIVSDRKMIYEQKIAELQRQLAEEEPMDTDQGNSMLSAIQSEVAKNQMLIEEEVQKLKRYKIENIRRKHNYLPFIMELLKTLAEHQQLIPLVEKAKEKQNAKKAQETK
The procedure, abridged: as §1

The target in another assay is USP10 (UniProt Q14694). The procedure, abridged:
as §1

A further assay deals with T6, USP15 (UniProt Q9Y4E8).
T6 sequence (whole entry): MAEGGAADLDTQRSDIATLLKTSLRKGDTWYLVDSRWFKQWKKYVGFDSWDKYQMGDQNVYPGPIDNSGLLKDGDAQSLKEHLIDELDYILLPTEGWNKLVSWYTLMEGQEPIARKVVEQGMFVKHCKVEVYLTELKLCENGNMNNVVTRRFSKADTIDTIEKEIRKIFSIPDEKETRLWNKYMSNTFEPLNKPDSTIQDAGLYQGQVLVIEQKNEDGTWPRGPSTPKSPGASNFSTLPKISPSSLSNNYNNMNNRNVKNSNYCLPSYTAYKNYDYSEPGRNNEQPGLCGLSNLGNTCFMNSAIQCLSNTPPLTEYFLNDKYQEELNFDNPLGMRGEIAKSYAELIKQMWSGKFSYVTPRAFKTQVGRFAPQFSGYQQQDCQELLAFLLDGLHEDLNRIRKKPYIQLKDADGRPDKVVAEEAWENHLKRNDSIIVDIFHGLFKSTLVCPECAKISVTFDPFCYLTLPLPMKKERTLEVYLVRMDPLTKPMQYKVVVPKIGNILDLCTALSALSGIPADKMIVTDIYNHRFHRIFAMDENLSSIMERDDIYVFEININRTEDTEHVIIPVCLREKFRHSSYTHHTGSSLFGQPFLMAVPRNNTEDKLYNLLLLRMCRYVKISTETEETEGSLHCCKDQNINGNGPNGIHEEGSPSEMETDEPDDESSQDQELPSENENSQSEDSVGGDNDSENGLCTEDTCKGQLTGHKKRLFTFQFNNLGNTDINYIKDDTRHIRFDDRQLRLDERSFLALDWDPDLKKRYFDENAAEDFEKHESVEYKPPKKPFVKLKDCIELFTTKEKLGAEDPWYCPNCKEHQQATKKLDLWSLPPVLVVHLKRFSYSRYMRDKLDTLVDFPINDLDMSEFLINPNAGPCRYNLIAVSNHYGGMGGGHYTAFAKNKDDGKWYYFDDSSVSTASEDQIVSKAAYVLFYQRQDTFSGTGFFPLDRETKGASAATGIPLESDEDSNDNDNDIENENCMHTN
Summed up:
as §1

The target in another assay is USP16 (UniProt Q9Y5T5). The procedure, abridged:
as §1

A number with no mark means an inactive call.

USP16, sequence (Q9Y5T5 whole entry, looked up): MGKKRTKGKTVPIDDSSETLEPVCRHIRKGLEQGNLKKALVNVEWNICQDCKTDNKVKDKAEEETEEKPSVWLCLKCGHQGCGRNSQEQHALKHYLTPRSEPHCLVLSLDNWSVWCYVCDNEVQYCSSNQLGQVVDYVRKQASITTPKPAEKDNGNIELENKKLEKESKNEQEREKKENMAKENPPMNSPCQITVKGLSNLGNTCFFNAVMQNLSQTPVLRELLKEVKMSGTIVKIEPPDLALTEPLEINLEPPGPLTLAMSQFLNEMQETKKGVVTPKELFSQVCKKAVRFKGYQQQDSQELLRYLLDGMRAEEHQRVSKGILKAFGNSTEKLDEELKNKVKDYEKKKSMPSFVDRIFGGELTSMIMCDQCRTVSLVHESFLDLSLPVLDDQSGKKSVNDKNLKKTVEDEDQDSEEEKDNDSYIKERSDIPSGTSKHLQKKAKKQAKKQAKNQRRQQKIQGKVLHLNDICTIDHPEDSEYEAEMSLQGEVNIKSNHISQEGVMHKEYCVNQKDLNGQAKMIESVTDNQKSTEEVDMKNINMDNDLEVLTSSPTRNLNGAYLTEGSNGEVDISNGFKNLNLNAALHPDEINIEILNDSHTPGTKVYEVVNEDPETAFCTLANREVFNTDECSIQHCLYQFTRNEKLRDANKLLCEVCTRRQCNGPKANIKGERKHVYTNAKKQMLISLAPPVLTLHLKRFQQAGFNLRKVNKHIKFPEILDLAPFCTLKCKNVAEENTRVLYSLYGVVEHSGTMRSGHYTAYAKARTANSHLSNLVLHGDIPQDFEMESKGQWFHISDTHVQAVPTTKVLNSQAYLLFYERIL
USP10, sequence (Q14694 whole entry): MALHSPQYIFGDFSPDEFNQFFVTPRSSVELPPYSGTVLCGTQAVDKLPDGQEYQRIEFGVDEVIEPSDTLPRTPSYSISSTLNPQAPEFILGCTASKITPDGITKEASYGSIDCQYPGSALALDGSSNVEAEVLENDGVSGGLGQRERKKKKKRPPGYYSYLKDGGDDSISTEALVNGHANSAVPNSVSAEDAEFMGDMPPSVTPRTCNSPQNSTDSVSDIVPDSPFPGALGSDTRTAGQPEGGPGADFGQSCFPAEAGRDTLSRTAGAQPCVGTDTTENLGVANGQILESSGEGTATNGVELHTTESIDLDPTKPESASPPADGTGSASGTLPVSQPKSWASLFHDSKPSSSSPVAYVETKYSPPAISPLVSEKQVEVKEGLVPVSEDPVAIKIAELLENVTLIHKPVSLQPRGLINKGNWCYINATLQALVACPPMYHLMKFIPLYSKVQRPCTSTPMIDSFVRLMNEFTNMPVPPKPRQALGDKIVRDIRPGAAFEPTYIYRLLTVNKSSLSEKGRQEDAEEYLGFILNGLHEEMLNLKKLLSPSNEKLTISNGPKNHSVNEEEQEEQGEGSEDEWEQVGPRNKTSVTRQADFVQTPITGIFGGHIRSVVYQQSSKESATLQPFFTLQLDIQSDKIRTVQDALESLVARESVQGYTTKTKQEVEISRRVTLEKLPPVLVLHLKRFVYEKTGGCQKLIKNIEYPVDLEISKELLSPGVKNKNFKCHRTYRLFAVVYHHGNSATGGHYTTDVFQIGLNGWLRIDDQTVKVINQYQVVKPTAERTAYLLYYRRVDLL

As for `CC(=O)C1CCCCN1C(=O)CCl` (stereo not given), the “log2 ratio of Biotin-Ahx-Ub-VS probe labelling” value was 0.00453 in the assay with OTUD6B; -0.279 with OTUD7B; 0.0549 with PRPF8; 0.203 with PSMD7; -1.44 (active) with UCHL1; 0.181 in the assay with UCHL3. Further, the “log2 ratio of Biotin-Ahx-Ub-VS probe labelling” value with UCHL5 was -0.0871; in the assay with USP10, -0.0595; in the assay with USP15, -0.162; with USP16 it was -0.109.
